Screens deposited in PubChem BioAssay by National Center for Advancing Translational Sciences (NCATS).
An excerpt weighted towards active compounds, which were near 7.3% of everything screened.
Luc counter: Kinase-Glo luciferase inhibition (counter-screen). Q27757. Kinase-Glo luciferase, ATP luminescence, 8 min. Potency, µM (series often up to 38.3 µM), for the others: at the top dose activity change, negative = inhibition, most hits filed as inhibitors. hit rate 0.28% among 200,000; further: on the % scale 0 is the no-effect control and ±100 the full control effect; nearly all actives have a fitted effect of over 60% in size
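Recombinant Kinase-Glo luciferase, 10 uM ATP (linear range), luciferin; imidazole pH 7.2 / KCl / MgCl2 / Tween / BSA buffer; 8 min RT; luminescence.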
SMN2 splice up: SMN2 splice variant enhancement; AID 1458; hit rate 2.8% among 210,000; Potency, µM (doses to about 46.1 µM), inactives show top-dose activity change, positive = activation, usual class: activators; HEK293 SMN2-luciferase splicing reporter, luminescence, 30-36 h; further: % of control where 0% means no effect; nearly all actives have a fitted effect of over 55% in size
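HEK293 cells carry an SMN2 minigene-luciferase reporter in which exon 7 inclusion puts luciferase in frame. Cells were seeded at 2000 cells/well, attached for 10-12 hours, then exposed to compounds for 30-36 hours at 37C before ONE-Glo luminescence.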
NPC1 promoter act: NPC1 promoter activation | AID 485313 | Huh7 NPC1 promoter luciferase reporter, 24 h | Potency, µM (titrated, usually from 9.22 µM), inactives show at the highest dose activation, usual class: activators | hit rate 2.4% among 320,000; further: % of control where 0% means no effect; nearly all actives have a fitted effect of over 60% in size
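Quantitative HTS used a cell-based reporter: Huh7 cells stably bearing the NPC1 promoter upstream of luciferase were treated with compounds for 24 h, and promoter activation was read as luminescence.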
FLuc modulator: firefly luciferase modulation, counter-screen for miR-21 project; purified FLuc, Km substrates, luminescence inhibition; Potency, µM (highest dose often 57.5 µM), for the others: top-dose activity change, negative = inhibition, most hits filed as inhibitors; hit rate 6.9% among 360,000; AID 588342;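 further: plate controls were vehicle for no effect and reference inhibitor for full effect; nearly all actives have a fitted effect of over 55% in size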
Target sequence (P08659 whole entry, looked up): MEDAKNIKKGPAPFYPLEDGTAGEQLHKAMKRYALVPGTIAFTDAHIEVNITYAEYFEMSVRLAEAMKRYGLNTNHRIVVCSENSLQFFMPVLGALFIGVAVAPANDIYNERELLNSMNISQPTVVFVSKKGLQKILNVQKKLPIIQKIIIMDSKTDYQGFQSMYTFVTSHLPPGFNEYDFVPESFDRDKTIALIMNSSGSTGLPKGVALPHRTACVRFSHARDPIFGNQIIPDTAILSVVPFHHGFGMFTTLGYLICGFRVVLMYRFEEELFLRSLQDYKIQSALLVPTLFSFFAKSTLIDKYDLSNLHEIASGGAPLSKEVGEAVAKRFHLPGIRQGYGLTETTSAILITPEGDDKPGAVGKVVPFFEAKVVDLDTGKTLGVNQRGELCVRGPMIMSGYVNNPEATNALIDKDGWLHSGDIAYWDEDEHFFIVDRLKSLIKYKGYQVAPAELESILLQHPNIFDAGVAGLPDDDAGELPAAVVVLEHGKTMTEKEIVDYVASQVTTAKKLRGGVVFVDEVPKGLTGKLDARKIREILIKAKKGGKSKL
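Purified P. pyralis luciferase, 10 nM final, with Km-level 10 uM D-luciferin and 10 uM ATP in 50 mM Tris acetate pH 7.5, 10 mM Mg acetate, 0.01% Tween-20, 0.05% BSA; 6-point qHTS titration about 60 µM downward; luminescence read.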
Rab9 prom act: activates the Rab9 promoter | Huh7 Rab9 promoter-luciferase reporter, luminescence, 24 h | Potency, µM (highest dose often 9.22 µM), without a hit: at the top dose activation, negative = inhibition, hits mostly activators | hit rate 2.8% among 320,000; further: % of control where 0% means no effect; nearly all actives have a fitted effect of over 60% in size
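Quantitative HTS format; Huh7 Rab9-luciferase reporter cells (1500/well) receive compound 2 h post-plating, incubate 24 h at 37 °C, then get luciferase reagent for 10 min before luminescence reading.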
ELG1 genotoxic: inducers of genotoxicity in HEK293T ELG1-luciferase cells; HEK293T ELG1-luciferase reporter, luminescence, 16 h; Potency, µM (highest dose often 46 µM), for the others: at the top dose activity change, positive = activation, actives largely listed as activators; hit rate 1.3% among 330,000; further: % of control where 0% means no effect; nearly all actives have a fitted effect of over 60% in size
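HEK293T cells expressing luciferase-tagged ELG1 were treated with compound or DMSO for 16 hr at 37°C. Luciferase activity was then read after 30 min with ONE-Glo at room temperature; rising signal flags genetic stress.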
Numbers without * were called inactive; ? = inconclusive; . = no result shown. The call rests on the fitted dose curve; in most records, active means well fitted curve in the direction sought with a large enough effect; inconclusive means small, poorly fitted or top-dose-only effect, or another doubt; inactive means no such curve, though single readings can be large; an effect the other way counts as inactive or inconclusive. Potency means the concentration at half of the fitted maximal effect.

SMILES	Luc counter	SMN2 splice up	NPC1 promoter act	FLuc modulator	Rab9 prom act	ELG1 genotoxic
N#Cc1cccc(Nc2ncnc3c2cnn3-c2cccc(Cl)c2)c1	.	.	.	-17%	.	.
Cc1nc(SCC(=O)N2CC(=O)Nc3ccccc32)nc(C)c1C	2%	6%	-2%	-4%	1%	3%
CCOC(=O)N1CCC(NC(=O)c2ccc3c(c2)N(Cc2ccc(F)cc2)C(=O)c2ccccc2S3=O)CC1 (configuration not stated)	.	-11%	.	-6%	.	.
C/C(=N\NC(=O)c1ccc(F)cc1)c1ccc(N2CCOCC2)cc1	5%	21%	-2%	?	11%	13%
CN(C)/C=C1/Sc2ccccc2C1=O	-5%	8%	11%	?	-4%	-2%
CN(C)CCCN(C(=O)c1cccs1)c1nc(-c2ccccc2)cs1	-1%	7.9µM*	-5%	-1%	-1%	?
O=C(Nc1ccc(C(=O)c2ccccc2)cc1)c1ccccc1	.	.	3.5µM*	11µM*	2µM*	?
COc1cccc(N2CC(NC(=O)c3ccc(S(=O)(=O)N4CCOCC4)cc3)CC2=O)c1 (configuration not stated)	.	.	.	-1%	.	.
O=C(COc1ccccc1Br)c1ccc(O)cc1O	-2%	4%	11%	?	13%	2%
Cc1ccc(C2=Nc3cccnc3C(c3ccccc3)=NN2)cc1	-16%	13µM*	3.5µM*	11µM*	3.2µM*	?
COc1ccc(-c2csc(N(CCCN(C)C)C(=O)c3ccccc3C)n2)cc1	.	.	8%	2%	0.28µM*	-10%
O=C(NC(=S)Nc1ccccn1)c1ccccc1	.	.	0.32µM*	7.6µM*	0.13µM*	1.6µM*
COc1nc(-c2ccccc2)nnc1-c1ccccc1	-2%	13µM*	?	5.4µM*	3.2µM*	8.2µM*
Cc1ccccc1Nc1nnc(-c2ccc(C)c(S(=O)(=O)NCC3CCCO3)c2)c2ccccc12 (configuration not stated)	.	6%	.	1%	.	.
CCc1ccccc1N(C)C(=O)c1cn(CC(C)C)c(=O)c2cc(OC)c(OC)cc12	.	-18%	.	2%	.	.
Cc1cc(/C=C(/C#N)c2nc3ccccc3[nH]2)c(C)n1-c1cccc([N+](=O)[O-])c1	-5%	-17%	10%	5.4µM*	5%	-1%
Cc1ccc(C)c(Nc2nn3c(=O)c4cc5c(cc4nc3s2)OCO5)c1	.	16%	.	?	.	.
N#Cc1ccc(CSc2nnc(Nc3ccccc3)s2)cc1	-1%	-22%	-1%	-1%	-5%	2%
CC(C)Cn1c(=O)c2sccc2n2c(CCCC(=O)N3CCN(c4ccc(F)cc4)CC3)nnc12	.	.	.	-2%	.	.
Cc1ccc(S(=O)(=O)NCCc2cn3ccsc3n2)cc1	.	.	.	2%	.	.
C1CCOC1	.	-2%	.	.	.	.
CSc1ccc(C=O)cc1	.	0%	-3%	1%	7%	-1%
COc1ccc(-c2csc(N3C(=N)SCC3=O)n2)cc1	-7%	1µM*	0.45µM*	0.43µM*	0.4µM*	1.6µM*
CC(C)CN(C)C(=O)CCc1nnc(Cc2cccc(C(F)(F)F)c2)o1	0%	.	?	24µM*	2.8µM*	?
O=C(CCCOc1ccccc1)N1CCN(c2ccccn2)CC1	2%	14µM*	1.3µM*	6.7µM*	0.89µM*	2.1µM*
SMILES	Luc counter	SMN2 splice up	NPC1 promoter act	FLuc modulator	Rab9 prom act	ELG1 genotoxic
CC(C)(C)c1ccc(C(=O)Oc2ccc3c(c2)OCC3=O)cc1	0%	5%	0%	2.7µM*	-5%	8%
COc1cc(NC(=O)C2CCCCC2)c(OC)cc1NC(=O)c1ccco1	2%	20%	1%	1%	?	-1%
O=C(CCCC(=O)c1ccc(F)cc1)c1ccc(F)cc1	.	.	2.8µM*	3µM*	1µM*	?
CSc1cccc(NC(=O)c2cccc3cccnc23)c1	.	.	?	6.7µM*	26%	?
CCN1C(=C2C(=O)c3ccccc3C2=O)C=Cc2ccccc21	0%	-2%	10%	?	9%	?
CC(C)(C)n1ncc2c(=O)n(Cc3ccc(Cl)c(SC(F)(F)F)c3)cnc21	.	.	.	-1%	.	.
CCC(C)(C)NC(=O)CCCSc1nc2ccccc2s1	-2%	?	?	24µM*	?	12%
COc1cccc2cc(-c3nc4ccc(C)cc4[nH]3)c(=O)oc12	.	.	.	0.54µM*	.	.
Oc1cccc(/C=N/Nc2cc(N3CCCC3)nc(N3CCCC3)n2)c1	-1%	-18%	-1%	13µM*	0%	-8%
COc1ccc(C2C(=O)N(C3CCC(C)CC3)CC(=O)N2CCc2ccccc2)cc1OC (configuration not stated)	.	.	.	0%	.	.
Cc1ccc(Cn2c(C)c(CNCCCc3ccccc3)c(C(=O)O)c2C)cc1	.	0%	.	-1%	.	.
CCOc1ccc(/C=C2\SC(=S)N(CCC(=O)Nc3cccc(C(=O)O)c3)C2=O)cc1	.	.	29%	2.1µM*	?	?
O=C(N/N=C/C(Br)=C\c1ccccc1)c1ccc2nc[nH]c2c1	0%	?	2%	12µM*	1%	11%
CCOCCCNC(=O)c1ccc2c(=O)n(CCc3ccccc3)c(=O)[nH]c2c1	.	1%	.	1%	.	.
COc1ccc(N2CCN(S(=O)(=O)c3ccc4c(c3)CCCN4C(C)=O)CC2)cc1	.	.	.	4%	.	.
Cc1cc(/C=C2/NC(=O)N(c3ccccc3)C2=O)c(C)n1C(C)C	-1%	10µM*	3.2µM*	4.8µM*	1.6µM*	?
Cc1nc(-c2ccccc2)sc1C(=O)NN	-4%	-32%	-5%	4%	-10%	-9%
COc1ccc(Cl)cc1Nc1nc(N)c2ccccc2n1	.	.	?	17µM*	20%	4%
Cc1ccc(-c2nn3c(=O)cc(CN4CCN(C(=O)/C=C/c5ccccc5)CC4)nc3s2)cc1	.	.	.	3%	.	.
O=C(NNC(=S)Nc1ccccc1Cl)c1ccccc1Br	.	.	2.8µM*	11µM*	4µM*	3.7µM*
COCCCN1C(=O)c2ccc(C(=O)Nc3ccc(OC)cc3)cc2C1=O	12%	1%	-5%	8.5µM*	17%	8%
O=C(Nc1cccc(Cl)c1)N1CCCCCC1	.	.	26%	?	15%	?
